Source: the OligoGym collection

Molecular target: ACACB
Test: pooled miR-30 sensor sort-seq; sequence = guide strand
Details: shRNA
Further: reference of the scale not given here.

Sequence	sensor-assay potency score (higher = more potent)
TTTGCTTCTGATTTACTCTTGG	0.795
TAAGAAAGCAACTCCATTCTTG	0.182
TACATTTCTATGCACAGCGGGT	-1.13

Molecular target: ACAD10
Test: as above
Details: shRNA

Sequence	sensor-assay potency score (higher = more potent)
TTCAGCTTTGGCTTTCTCCTTG	-0.097
AAGCACAGCTTGTAGATCCTAG	0.0767
TACAGCTCTCTGACAGGTGGAG	-0.377
TTCCAGTCCATACACCGTCAGA	-1.34
TTTCTCCTTGAGGTCTTCGATC	-1.58
TTCGGTGCCATACCTCACCAGC	-0.906
TTTCATAATCCTGAACTCCCTC	-0.41
